# About 83,000 compounds went through this panel and 20% of them were active in at least one assay; those are over-represented in the sample as a whole.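 A percent growth of 40 corresponds to 60% growth inhibition; 0 means no net growth; -100 means all cells died. Active threshold: below 10.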 A number with no mark means an inactive call. Activity calls are given as the source filed them.
# Tested on: HL-60(TB) leukemia
# Test: NCI-60 one-dose screen, 48 h (100 = growth as untreated, 0 = no growth, -100 = all killed)
# Details: 10 µM unless noted
row,SMILES,growth
1,Cc1nc(N)[nH]c(=O)c1C,218%
2,COc1ccc(/C=C/C(=O)c2ccc(Nc3nc(NCCO)nc(Nc4ccc(Cl)cc4)n3)cc2)cc1,94%
3,COc1ccc(/C=C(\C(=O)NCc2cccnc2)S(=O)(=O)c2ccccc2)cc1OC,33%
4,C=C1C(=O)O[C@H]2[C@H]1CC/C(C=Nc1c(N)cc(C(F)(F)F)cc1Br)=C\CC[C@@]1(C)O[C@@H]21,-13.1% (active)
5,CC(=O)c1ccc2c3c(n(C)c2c1)CCCC3,93.1%
6,COc1ccc(N=C2C(=Nc3ccc(OC)cc3)N(c3ccc(N(C)C)cc3)C(=S)N2c2ccc(OC)cc2)cc1,24.6%
7,Cc1c(C(=O)Nc2nc(-c3ccccc3)cs2)nnn1-c1ccccc1Br,36.9% [50 µM]
8,Cc1cnc(-c2ccc(-c3ccc(NC(=O)Nc4c(F)cc(F)cc4F)cc3F)c3c2C(=O)NC3)[nH]1,58.1%
9,Nc1nc(Nc2cccc(F)c2)nc2ccccc12,28.6%
10,CCN(CC)CC(C)Nc1ccc([N+](=O)[O-])c2sc3ccccc3c(=O)c12 (configuration not stated),-26.2% (active)
11,COc1ccc(-c2nc3c(c(-c4ccc(Cl)cc4)nn3-c3ccccc3)c(-c3ccccc3)c2C#N)cc1,114%
12,CC(=O)Nc1cccc(NC(C)=O)n1,96.5%
13,CS(=O)(=O)OC1CC(n2ccc(=O)[nH]c2=O)OC1COC(c1ccccc1)(c1ccccc1)c1ccccc1 (configuration not stated),97.6%
14,Brc1ccc2[nH]cc(-c3cncn3CCc3ccccc3)c2c1,39.3%
15,C[N+](C)(C)c1ccc(CC2c3ccccc3-c3ccccc32)cc1,47.8%
16,CC(=O)OC[C@H]1OC(Sc2sc(C(=O)c3ccc(Cl)cc3)c(N)c2-c2nc3ccccc3s2)[C@H](OC(C)=O)[C@@H](OC(C)=O)[C@@H]1OC(C)=O (some centres not stated),108%
17,CCOC(=O)Nc1ccc2nc(-c3cscn3)[nH]c2c1,18.7%
18,CC1(C)CN(CCNc2nccc(-c3c(-c4cccc(O)c4)nc4sccn34)n2)S(=O)(=O)N1,82.5%
19,Oc1ccccc1-c1nnc(CNc2ccc(Cl)cc2)o1,4.56% (active)

row,SMILES,growth
1,C=C1C(=O)O[C@H]2[C@H]1CC/C(COC(=O)/C=C\C(=O)NCc1ccc(Cn3c(=O)sn(-c4ccccc4)c3=O)cc1)=C\CC[C@@]1(C)O[C@@H]21,-3.22% (active)
2,CNC(=O)c1cc(Oc2cccc3nc(NC(=O)Nc4cc(C(F)(F)F)cc(C(F)(F)F)c4)ccc23)ccn1,70.5%
3,N#Cc1ccc(O)c(C2=NCC(c3ccccc3)O2)c1 (configuration not stated),14.5%
4,COc1ccc(C(=O)N2c3ccccc3Sc3ccccc32)c(F)c1,15.4%
5,CCOC(OCC)c1cnc2nc(NC(C)=O)[nH]c(=O)c2n1,123%
6,COc1cc2c(cc1-c1c(C)noc1C)ncc1nc(C3CCC(F)(F)CC3)n([C@H](C)COC(F)F)c12,23.5%
7,O=C1/C(=N\c2cc(=O)[nH]n2S(=O)(=O)c2ccccc2)Nc2ccccc21,102%
8,Clc1ccccc1-c1nc(Nc2nc3ccccc3s2)nc(C(Cl)(Cl)Cl)n1,32.9%
9,CC1(C)CC[C@]2(C(=O)O)CC[C@]3(C)C(=CC[C@@H]4[C@@]5(C)C/C(=C/c6ccco6)C(=O)C(C)(C)[C@@H]5CC[C@]43C)[C@@H]2C1,-16.4% [100 µM] (active)
10,CCOC(=O)C1=C(C)NC(=O)NC1c1cccs1 (configuration not stated),60.5%
11,COc1ccc(/C=N\N2CCOCC2)cc1OC1CCCC1,104%
12,CC(=O)c1ccc(NS(=O)(=O)c2ccc([N+](=O)[O-])cc2)cc1,90.3%
13,COc1ccc(Cl)cc1Nc1nc(C(F)(F)F)ccc1C(=O)N/N=C/c1cccnc1,21.8%
14,CCCCNP1(NCCCC)=NP(NCCCC)(NCCCC)=NP(NCCCC)(NCCCC)=NP(NCCCC)(NCCCC)=N1,-59.3% (active)
15,NC(N)=N/N=C/CO,102%
16,CCN1C(=O)N(CC)C2C1N=C(SCc1ccc(Cl)cc1)N2/N=C/C=C/c1ccccc1OC (configuration not stated),37.9%
17,OCC1OC(n2cnc3c(NCc4ccco4)ncnc32)C(O)C1O (configuration not stated),-26.3% (active)
18,CN(C)c1ccc(-c2ccc(-c3ccc(C(=N)N)cn3)o2)cc1,-67.3% (active)
